The record followed here is PubChem BioAssay (NCI).

Among the test systems are SK-MEL-2 melanoma; SN12C renal; UO-31 renal; TK-10 renal; ACHN renal; CAKI-1 renal; A498 renal; CCRF-CEM leukemia; SR leukemia; RPMI-8226 leukemia; OVCAR-8 ovarian; OVCAR-5 ovarian; OVCAR-4 ovarian; SK-OV-3 ovarian; IGROV1 ovarian; OVCAR-3 ovarian; NCI/ADR-RES ovarian; MOLT-4 leukemia; EKVX NSCLC; HS 578T breast.
Test in all cases: NCI-60 one-dose screen, 48 h (100 = growth as untreated, 0 = no growth, -100 = all killed)
Common to all, as to conditions: 10 µM unless noted

Where “and” joins values, the source holds several entries; their conditions need not be identical. Identical values can stand only once. About 83,000 compounds went through this panel and 20% of them were active in at least one assay; those are over-represented in the sample as a whole.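 Results are percent growth after 48 hours of single-concentration exposure. 100 means growth as in untreated cells, lower positive values show inhibition; negative values down to -100 show cell death.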 Calls of active or inactive are those of the source. Rule for the calls: active = growth percent below 10; inactive = the rest.

In the case of `O=C(/C=C/c1cccc(Cl)c1)c1ccccc1`, the growth was 109% (inactive) and 100% (inactive) with SK-MEL-2 melanoma; 92.3% (inactive) and 81% (inactive) in the test on SN12C renal; 77.7% (inactive) and 70% (inactive) in the test on UO-31 renal; 84.8% (inactive) in the test on TK-10 renal; 90.7% (inactive) and 81.5% (inactive) in the test on ACHN renal; 90.8% (inactive) and 75.4% (inactive) in the test on CAKI-1 renal. The growth with A498 renal was 79.7% (inactive) and 102% (inactive); with CCRF-CEM leukemia, 74.1% (inactive) and 63.7% (inactive); with SR leukemia, 7.8% (active) and 11.7% (inactive); in the test on RPMI-8226 leukemia it was -30.6% (active) and 0.877% (active); with OVCAR-8 ovarian, 88.2% (inactive) and 79.9% (inactive); in the test with OVCAR-5 ovarian, 97.9% (inactive) and 95.6% (inactive). In addition, the growth with OVCAR-4 ovarian was 97.8% (inactive) and 92.9% (inactive); with SK-OV-3 ovarian, 109% (inactive) and 98.5% (inactive); in the test with IGROV1 ovarian it was 93.7% (inactive) and 71.8% (inactive); in the test on OVCAR-3 ovarian, 84.9% (inactive) and 80.5% (inactive); in the test with NCI/ADR-RES ovarian, 105% (inactive) and 88.8% (inactive).

For the compound `Oc1c(Cl)cc(Cl)c2cccnc12`, the growth with SK-MEL-2 melanoma was 80% (inactive) and 60.3% (inactive); in the test on SN12C renal, 57.3% (inactive); in the test with TK-10 renal, 53% (inactive) and 107% (inactive); in the test with ACHN renal it was 42% (inactive); with CAKI-1 renal it was 46.3% (inactive) and 51.3% (inactive); with A498 renal it was 67.6% (inactive) and 66.6% (inactive). In addition, the growth in the test on CCRF-CEM leukemia was 31% (inactive) and 36.4% (inactive); in the test on SR leukemia, 32.7% (inactive) and 31.9% (inactive); with RPMI-8226 leukemia, 50.3% (inactive) and 50.1% (inactive); with OVCAR-5 ovarian, 94.9% (inactive); in the test with OVCAR-4 ovarian, 50.1% (inactive) and 45.7% (inactive); with SK-OV-3 ovarian it was 86.5% (inactive) and 65.8% (inactive). The growth is 52.9% (inactive) with IGROV1 ovarian; 68% (inactive) and 15.3% (inactive) in the test with OVCAR-3 ovarian; 27.4% (inactive) and 29.3% (inactive) with NCI/ADR-RES ovarian.

Consider `O=C1c2cccnc2-c2nccc3c2c1nc1cc(Br)ccc13`, for which the growth with SK-MEL-2 melanoma was 16.8% (inactive) and -59% (active); with SN12C renal, 11.5% (inactive) and -70.9% (active); in the test on UO-31 renal it was -80% (active) and -93% (active); in the test with TK-10 renal, 44.5% (inactive) and -98.9% (active); with ACHN renal, -72.9% (active) and -92.1% (active); with CAKI-1 renal, -49.6% (active) and -90.7% (active). Moreover, the growth with A498 renal was -52% (active) and -78.4% (active); in the test on CCRF-CEM leukemia, -26.3% (active) and -4.46% (active); with SR leukemia it was -38.2% (active) and 17.6% (inactive); in the test with RPMI-8226 leukemia, -49.7% (active) and -22.2% (active); in the test with OVCAR-5 ovarian, 32.3% (inactive) and -53% (active); in the test with OVCAR-4 ovarian it was -54.2% (active) and -85.3% (active). For the same compound, the growth in the test on SK-OV-3 ovarian is -10.1% (active) and -96% (active); with IGROV1 ovarian, -77.6% (active) and -77.5% (active); with OVCAR-3 ovarian, -83.1% (active) and -95.4% (active); with NCI/ADR-RES ovarian it was -50.7% (active) and -38.1% (active).

In the case of `CCOC(=O)/C=C/c1ccc([N+](=O)[O-])o1`, the growth in the test with SK-MEL-2 melanoma is 85.3% (inactive); with SN12C renal, 85.5% (inactive); in the test on UO-31 renal, 38.5% (inactive); with ACHN renal, 9.88% (active); in the test on CAKI-1 renal, 9% (active); with A498 renal, 102% (inactive). In addition, the growth with CCRF-CEM leukemia is 7.26% (active); in the test with MOLT-4 leukemia it was -3.02% (active); in the test on SR leukemia, 16.2% (inactive); with RPMI-8226 leukemia it was 74.7% (inactive); in the test on OVCAR-4 ovarian, 97.4% (inactive); in the test with SK-OV-3 ovarian, 106% (inactive). Further, the growth is 77.5% (inactive) with IGROV1 ovarian, 17.1% (inactive) in the test with OVCAR-3 ovarian and 50.6% (inactive) in the test on NCI/ADR-RES ovarian.

As to `O=C1c2ccccc2C(=O)N1c1ccccc1`, the growth is 128% (inactive) in the test with SK-MEL-2 melanoma; 97.2% (inactive) with SN12C renal; 89.1% (inactive) in the test with UO-31 renal; 117% (inactive) with TK-10 renal; 99.5% (inactive) with ACHN renal; 81.3% (inactive) in the test on CAKI-1 renal. Further, the growth in the test with A498 renal was 109% (inactive); in the test with CCRF-CEM leukemia, 114% (inactive); in the test on SR leukemia, 85.7% (inactive); in the test with RPMI-8226 leukemia, 119% (inactive); with OVCAR-8 ovarian it was 98.6% (inactive); in the test with OVCAR-5 ovarian it was 107% (inactive). For the same compound, the growth in the test with OVCAR-4 ovarian is 105% (inactive); in the test on SK-OV-3 ovarian, 99.1% (inactive); in the test on IGROV1 ovarian it was 105% (inactive); in the test with OVCAR-3 ovarian, 108% (inactive); in the test on NCI/ADR-RES ovarian it was 105% (inactive).

Turning to `O=C1N[C@H]2[C@H](CS[C@H]2CCCCC(=O)N(CCP(c2ccccc2)c2ccccc2)CCP(c2ccccc2)c2ccccc2)N1`, the growth with EKVX NSCLC was 75.3% (inactive); in the test with SN12C renal, 94.4% (inactive); with UO-31 renal, 77.3% (inactive); in the test on TK-10 renal, 97.4% (inactive); in the test with ACHN renal, 95.7% (inactive); with CAKI-1 renal, 99.2% (inactive). Moreover, the growth was 94.2% (inactive) with A498 renal; 62.7% (inactive) with CCRF-CEM leukemia; 82.8% (inactive) with MOLT-4 leukemia; 102% (inactive) in the test with SR leukemia; 57% (inactive) in the test on RPMI-8226 leukemia; 95.1% (inactive) in the test on OVCAR-8 ovarian. The growth is 95.2% (inactive) in the test on OVCAR-5 ovarian; 87.9% (inactive) in the test on OVCAR-4 ovarian; 111% (inactive) in the test with SK-OV-3 ovarian; -47.4% (active) in the test on IGROV1 ovarian; 0.222% (active) in the test on OVCAR-3 ovarian; 101% (inactive) in the test with NCI/ADR-RES ovarian.

For the compound `Cc1ccc2nc(C[n+]3ccc4ccccc4c3)ccc2c1`, the growth with EKVX NSCLC is 72.2% (inactive); in the test on SN12C renal, 39.3% (inactive); in the test on UO-31 renal, 85.7% (inactive); in the test with TK-10 renal, 95% (inactive); with ACHN renal, 101% (inactive); with CAKI-1 renal, 98.3% (inactive). Besides, the growth was 81% (inactive) with A498 renal; 52.6% (inactive) with CCRF-CEM leukemia; 71.9% (inactive) in the test with MOLT-4 leukemia; 62.8% (inactive) in the test with SR leukemia; 30.5% (inactive) in the test on RPMI-8226 leukemia; 43.8% (inactive) in the test on OVCAR-4 ovarian. Moreover, the growth with SK-OV-3 ovarian is 70% (inactive); with IGROV1 ovarian it was 59.7% (inactive); in the test on OVCAR-3 ovarian it was 52.8% (inactive); in the test with HS 578T breast, 90.8% (inactive); in the test on NCI/ADR-RES ovarian, 104% (inactive).

Take `Cc1ccc2nc(-[n+]3cc4ccccc4cc3C)ccc2c1`: the growth was 39.5% (inactive) in the test with SK-MEL-2 melanoma; 13.2% (inactive) in the test on SN12C renal; 81.9% (inactive) in the test with TK-10 renal; 103% (inactive) with ACHN renal; 103% (inactive) with CAKI-1 renal; 52.5% (inactive) in the test on A498 renal. The growth is 40% (inactive) in the test with CCRF-CEM leukemia; 44.7% (inactive) with MOLT-4 leukemia; 33.2% (inactive) in the test on SR leukemia; 15.1% (inactive) in the test on RPMI-8226 leukemia; 28.6% (inactive) with OVCAR-4 ovarian; 38.3% (inactive) in the test on SK-OV-3 ovarian. Further, the growth in the test with IGROV1 ovarian is 46.4% (inactive); in the test with OVCAR-3 ovarian, 44.6% (inactive); in the test on NCI/ADR-RES ovarian, 109% (inactive).
